Assay results taken from PubChem BioAssay (EPA / NIEHS).
Inconclusive results are not listed. The source made the active and inactive calls. The calls were made as follows, unless noted: active = hit-call score of the fitted dose curve at least 0.9, where 1 is the maximum; inconclusive = response in the unintended direction; inactive = score below 0.9.

What was measured:
[1] = ATG_GAL4_TRANS: Attagene TRANS-FACTORIAL HepG2 Assay for GAL4 (Internal Marker) (AID 2282976); conditions: HepG2 Attagene TRANS GAL4 internal marker reporter
Method in brief: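 In transfected human HepG2 liver cells dosed 24 h, GAL4 reporter mRNA serves as a baseline marker. Detection by RT-PCR with fluorescent capillary electrophoresis, activity fitted upward relative to DMSO.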

[2] = target: Glucocorticoid receptor (Homo sapiens) (UniProt P04150); experiment: ATG_GR_TRANS: Attagene TRANS-FACTORIAL HepG2 Assay for human Glucocorticoid Receptor (GR) (AID 2282978); conditions: HepG2 Attagene TRANS GR reporter, mRNA transcription;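 also: activators score as hits since higher reporter transcript over DMSO is fitted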
Chain of Glucocorticoid receptor (Homo sapiens) (P04150 whole entry, looked up, the tested form may be a part): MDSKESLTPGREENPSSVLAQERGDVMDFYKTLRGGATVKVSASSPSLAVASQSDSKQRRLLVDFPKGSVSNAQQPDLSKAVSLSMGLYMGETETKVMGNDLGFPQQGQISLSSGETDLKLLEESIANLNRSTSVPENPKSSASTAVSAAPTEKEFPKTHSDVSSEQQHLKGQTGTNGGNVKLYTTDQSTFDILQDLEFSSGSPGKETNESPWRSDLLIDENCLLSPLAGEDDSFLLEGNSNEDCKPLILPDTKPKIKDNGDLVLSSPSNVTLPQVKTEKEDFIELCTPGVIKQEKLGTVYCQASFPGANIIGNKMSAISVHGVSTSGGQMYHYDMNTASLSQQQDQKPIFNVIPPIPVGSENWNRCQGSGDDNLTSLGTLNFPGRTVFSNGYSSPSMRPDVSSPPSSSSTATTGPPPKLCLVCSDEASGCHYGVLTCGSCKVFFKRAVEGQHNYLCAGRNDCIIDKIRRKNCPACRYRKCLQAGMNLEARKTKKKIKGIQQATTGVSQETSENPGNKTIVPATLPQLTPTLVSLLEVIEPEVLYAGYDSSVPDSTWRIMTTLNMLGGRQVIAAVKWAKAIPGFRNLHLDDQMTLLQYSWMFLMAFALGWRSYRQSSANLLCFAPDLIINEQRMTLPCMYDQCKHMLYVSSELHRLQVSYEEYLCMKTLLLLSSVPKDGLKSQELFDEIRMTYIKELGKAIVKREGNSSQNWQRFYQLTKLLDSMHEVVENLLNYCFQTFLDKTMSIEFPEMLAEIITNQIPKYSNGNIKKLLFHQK
Method in brief: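 In this trans-factorial format, exogenous NR-GAL4 chimeric proteins in transfected HepG2 cells regulate GAL4-UAS reporter transcription. After 24 h treatment, reporter mRNA induction relative to DMSO is read by RT-PCR and capillary electrophoresis.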

[3] = target: Oxysterols receptor LXR-alpha (Homo sapiens) (UniProt Q13133); experiment: ATG_LXRa_TRANS: Attagene TRANS-FACTORIAL HepG2 Assay for human Liver X Receptor alpha (LXRa) (AID 2282980); conditions: HepG2 Attagene TRANS reporter, LXRa transactivation
Chain of Oxysterols receptor LXR-alpha (Homo sapiens) (Q13133 whole entry, looked up, the tested form may be a part): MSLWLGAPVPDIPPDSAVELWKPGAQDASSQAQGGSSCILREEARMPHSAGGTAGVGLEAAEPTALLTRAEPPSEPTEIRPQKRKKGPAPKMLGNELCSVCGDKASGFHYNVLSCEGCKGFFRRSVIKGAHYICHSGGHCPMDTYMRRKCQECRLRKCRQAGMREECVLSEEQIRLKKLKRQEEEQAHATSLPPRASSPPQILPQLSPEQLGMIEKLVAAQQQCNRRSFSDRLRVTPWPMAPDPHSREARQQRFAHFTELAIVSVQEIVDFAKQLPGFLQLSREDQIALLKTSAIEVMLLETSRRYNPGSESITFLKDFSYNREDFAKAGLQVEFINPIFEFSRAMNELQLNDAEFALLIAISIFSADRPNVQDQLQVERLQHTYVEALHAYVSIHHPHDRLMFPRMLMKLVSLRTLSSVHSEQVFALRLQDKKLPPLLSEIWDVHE
Method in brief: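 Chemical-induced reporter mRNA measured by RT-PCR with fluorescent labelling and capillary electrophoresis after 24 h dosing of transiently transfected HepG2 cells expressing exogenous NR-Gal4 chimeras; increases scored against DMSO baseline.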

[4] = target: Oxysterols receptor LXR-beta (Homo sapiens) (UniProt P55055); experiment: ATG_LXRb_TRANS: Attagene TRANS-FACTORIAL HepG2 Assay for human Liver X Receptor beta (LXRb) (AID 2282981); conditions: HepG2 Attagene TRANS GAL4-LXRb reporter, mRNA
Chain of Oxysterols receptor LXR-beta (Homo sapiens) (P55055 whole entry, looked up, the tested form may be a part): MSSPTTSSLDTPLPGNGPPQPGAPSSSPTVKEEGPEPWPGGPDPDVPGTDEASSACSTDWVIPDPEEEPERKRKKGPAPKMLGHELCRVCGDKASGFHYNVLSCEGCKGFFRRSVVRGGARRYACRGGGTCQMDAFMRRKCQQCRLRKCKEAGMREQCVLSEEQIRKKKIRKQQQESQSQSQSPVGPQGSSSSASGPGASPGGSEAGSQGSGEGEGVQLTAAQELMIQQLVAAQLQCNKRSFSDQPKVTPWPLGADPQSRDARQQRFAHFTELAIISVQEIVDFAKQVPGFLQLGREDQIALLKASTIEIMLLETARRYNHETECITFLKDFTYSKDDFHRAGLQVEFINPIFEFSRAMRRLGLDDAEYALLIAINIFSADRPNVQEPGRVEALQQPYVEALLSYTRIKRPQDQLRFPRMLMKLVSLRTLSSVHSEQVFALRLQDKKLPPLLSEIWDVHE
Method in brief: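 In this TRANS format, exogenous chimeric NR-Gal4 protein activity, not endogenous factors, drives reporter expression in transfected human HepG2 cells. Exposure lasted 24 h; reporter mRNA was read by fluorescent capillary electrophoresis.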

[5] = target: human Peroxisome Proliferator-activated Receptor delta (PPARd), PPARD (gene 5467) (UniProt Q03181); experiment: ATG_PPARd_TRANS: Attagene TRANS-FACTORIAL HepG2 Assay for human Peroxisome Proliferator-activated Receptor delta (PPARd) (AID 2283002)
Chain of human Peroxisome Proliferator-activated Receptor delta (PPARd), PPARD (gene 5467) (Q03181 whole entry, looked up, the tested form may be a part): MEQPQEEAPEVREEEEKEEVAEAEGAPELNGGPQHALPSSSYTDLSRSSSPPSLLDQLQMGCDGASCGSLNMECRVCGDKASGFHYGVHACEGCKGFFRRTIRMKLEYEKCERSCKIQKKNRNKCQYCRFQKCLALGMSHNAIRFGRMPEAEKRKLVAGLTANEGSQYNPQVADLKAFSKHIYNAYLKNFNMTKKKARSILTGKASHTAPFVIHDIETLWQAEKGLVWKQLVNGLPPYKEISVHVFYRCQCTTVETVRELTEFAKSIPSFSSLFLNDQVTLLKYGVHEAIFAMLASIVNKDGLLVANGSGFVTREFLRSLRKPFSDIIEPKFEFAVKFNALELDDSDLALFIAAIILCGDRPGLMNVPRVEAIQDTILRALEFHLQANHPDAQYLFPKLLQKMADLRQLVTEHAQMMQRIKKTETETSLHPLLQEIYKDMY
Method in brief: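 HepG2 cells transiently transfected with multiplexed GAL4-UAS reporter units and exogenous chimeric NR-Gal4 proteins; 24 h compound exposure. Reporter mRNA measured by RT-PCR, 6-FAM labelling, HpaI digestion and capillary electrophoresis; gain of signal versus DMSO.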

[6] = TOX21_p53_BLA_p2_viability: Viability Assessment in the Tox21 HCT-116 p53 Agonism Beta-lactamase Assay, Phase 2 (AID 2283591);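 also: compound exposure lasted 16 h at 37 °C; actives lower the ATP signal meaning cytotoxicity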
Method in brief: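 HCT-116 p53-bla cells (4000/well) rested 5 h at 37C, then received compounds in DMSO (217-fold dilution) for 16 h at 37C, 5% CO2. After the CCF4 read, CellTiter-Glo was added; ATP luminescence was read after 30 min at room temperature.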

[7] = target: Bile acid receptor (Homo sapiens) (UniProt Q96RI1); experiment: ATG_IR1_CIS: Attagene CIS-FACTORIAL HepG2 Assay for human Nuclear Receptor Subfamily 1 Group H Member 4 (NR1H4), IR1 submotif (AID 2282946; active = hit-call score of the fitted dose curve at least 0.9, where 1 is the maximum; inactive = score below 0.9); conditions: IR1 reporter transcription, actives raise or lower the signal
Chain of Bile acid receptor (Homo sapiens) (Q96RI1 whole entry, looked up): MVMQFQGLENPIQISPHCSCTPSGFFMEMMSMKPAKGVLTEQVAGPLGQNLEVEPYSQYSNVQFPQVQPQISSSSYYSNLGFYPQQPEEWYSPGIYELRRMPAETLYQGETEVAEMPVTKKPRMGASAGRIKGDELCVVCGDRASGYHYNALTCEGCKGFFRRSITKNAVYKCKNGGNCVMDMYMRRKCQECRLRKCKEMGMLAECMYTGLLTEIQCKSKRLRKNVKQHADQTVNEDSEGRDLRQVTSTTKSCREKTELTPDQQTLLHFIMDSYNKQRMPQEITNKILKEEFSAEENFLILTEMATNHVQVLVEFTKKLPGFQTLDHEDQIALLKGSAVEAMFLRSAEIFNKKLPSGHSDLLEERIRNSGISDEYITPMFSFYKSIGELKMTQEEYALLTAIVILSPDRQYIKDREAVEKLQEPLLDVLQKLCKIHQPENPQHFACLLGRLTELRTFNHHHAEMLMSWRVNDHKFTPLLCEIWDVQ
Method in brief: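 Transient MRTU transfection, HepG2; 24 h dosing; RNA → RT-PCR → 6-FAM primer extension → HpaI digest → capillary electrophoresis fluorescence. Gain/loss of signal fitted relative to DMSO.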

[8] = ATG_PPRE_CIS: Attagene CIS-FACTORIAL HepG2 Assay for human Peroxisome Proliferator-activated Response Element (PPRE) (AID 2282958; active = hit-call score of the fitted dose curve at least 0.9, where 1 is the maximum; inactive = score below 0.9); conditions: HepG2 PPRE cis-element reporter, Attagene transcription factor profiling; actives raise or lower the signal
Method in brief: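 Cells are first transfected transiently with the multiplexed reporter library, then dosed for 24 h. Total RNA is reverse-transcribed, amplified, fluorescently end-labeled and HpaI-cut before capillary electrophoresis; activity is fitted bidirectionally against DMSO controls.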

[9] = target: Nuclear receptor subfamily 1 group I member 3 (Homo sapiens) (UniProt Q14994); experiment: ATG_CAR_TRANS: Attagene TRANS-FACTORIAL HepG2 Assay for human Constitutive Androstane Receptor (CAR) (AID 2282969); conditions: HepG2 Attagene TRANS-FACTORIAL CAR reporter;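 also: activators raise reporter mRNA above DMSO so AC50 marks induction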
Chain of Nuclear receptor subfamily 1 group I member 3 (Homo sapiens) (Q14994 whole entry, looked up, the tested form may be a part): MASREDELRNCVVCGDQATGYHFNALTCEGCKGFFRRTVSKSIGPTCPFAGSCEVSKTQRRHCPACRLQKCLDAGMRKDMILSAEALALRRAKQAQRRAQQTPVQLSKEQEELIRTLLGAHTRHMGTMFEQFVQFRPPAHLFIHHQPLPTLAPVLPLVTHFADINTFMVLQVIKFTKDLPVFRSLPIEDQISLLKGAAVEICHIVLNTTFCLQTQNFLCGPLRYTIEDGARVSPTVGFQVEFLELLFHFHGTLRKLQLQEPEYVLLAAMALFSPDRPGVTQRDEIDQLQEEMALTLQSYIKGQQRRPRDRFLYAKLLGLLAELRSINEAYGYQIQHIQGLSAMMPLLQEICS
Method in brief: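 HepG2 cells transiently transfected with multiplexed GAL4-UAS reporter units expressing chimeric NR-Gal4 proteins; compound exposure 24 h. Reporter mRNA measured by RT-PCR, 6-FAM labelling, HpaI digestion and capillary electrophoresis; gain-of-signal fitted against DMSO baseline.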

[10] = ATG_M_19_TRANS: Attagene TRANS-FACTORIAL HepG2 Assay for M19 Transcription Factor (Internal Marker) (AID 2282974); conditions: HepG2 Attagene TRANS-FACTORIAL M19 internal marker reporter
Method in brief: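 Cells: human HepG2, transiently transfected with multiplexed reporter transcription units. Exposure: 24 h. Detection: RT-PCR of reporter mRNA with capillary electrophoresis. Analysis: gain-of-signal vs DMSO.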

[11] = target: human RAR-related Orphan Receptor beta (RORb), RORB (gene 6096) (UniProt Q92753); experiment: ATG_RORb_TRANS: Attagene TRANS-FACTORIAL HepG2 Assay for human RAR-related Orphan Receptor beta (RORb) (AID 2283010)
Chain of human RAR-related Orphan Receptor beta (RORb), RORB (gene 6096) (Q92753 whole entry, looked up, the tested form may be a part): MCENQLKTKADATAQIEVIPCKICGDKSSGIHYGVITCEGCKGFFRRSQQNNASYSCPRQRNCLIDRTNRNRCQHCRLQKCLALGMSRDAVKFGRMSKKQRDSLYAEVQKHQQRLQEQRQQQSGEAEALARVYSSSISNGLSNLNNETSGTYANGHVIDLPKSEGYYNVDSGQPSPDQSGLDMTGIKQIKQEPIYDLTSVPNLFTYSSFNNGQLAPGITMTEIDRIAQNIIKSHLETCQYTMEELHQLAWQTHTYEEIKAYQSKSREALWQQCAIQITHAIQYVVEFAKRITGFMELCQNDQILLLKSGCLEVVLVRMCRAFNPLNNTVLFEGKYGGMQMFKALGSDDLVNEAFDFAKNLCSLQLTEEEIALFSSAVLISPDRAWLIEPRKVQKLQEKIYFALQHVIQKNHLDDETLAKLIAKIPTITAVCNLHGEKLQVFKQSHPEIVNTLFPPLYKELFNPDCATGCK
Method in brief: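 HepG2 cells transiently transfected with GAL4-UAS reporter units expressing chimeric NR-Gal4 protein; reporter mRNA measured 24 h after dosing by RT-PCR, 6-FAM labelling and capillary electrophoresis. Gain-of-signal fitted relative to DMSO baseline.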

[12] = ATG_XTT_Cytotoxicity: Cytotoxicity Assessment in the Attagene TRANS-FACTORIAL HepG2 Assay (AID 2283584)
Method in brief: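 Viability endpoint from XTT after 24 h chemical exposure of reporter-transfected human HepG2 liver cells; signal loss fitted relative to DMSO negative control.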

[13] = target: human Vitamin D Receptor (VDR), VDR (gene 7421) (UniProt P11473); experiment: ATG_VDR_TRANS: Attagene TRANS-FACTORIAL HepG2 Assay for human Vitamin D Receptor (VDR) (AID 2283022)
Chain of human Vitamin D Receptor (VDR), VDR (gene 7421) (P11473 whole entry, looked up, the tested form may be a part): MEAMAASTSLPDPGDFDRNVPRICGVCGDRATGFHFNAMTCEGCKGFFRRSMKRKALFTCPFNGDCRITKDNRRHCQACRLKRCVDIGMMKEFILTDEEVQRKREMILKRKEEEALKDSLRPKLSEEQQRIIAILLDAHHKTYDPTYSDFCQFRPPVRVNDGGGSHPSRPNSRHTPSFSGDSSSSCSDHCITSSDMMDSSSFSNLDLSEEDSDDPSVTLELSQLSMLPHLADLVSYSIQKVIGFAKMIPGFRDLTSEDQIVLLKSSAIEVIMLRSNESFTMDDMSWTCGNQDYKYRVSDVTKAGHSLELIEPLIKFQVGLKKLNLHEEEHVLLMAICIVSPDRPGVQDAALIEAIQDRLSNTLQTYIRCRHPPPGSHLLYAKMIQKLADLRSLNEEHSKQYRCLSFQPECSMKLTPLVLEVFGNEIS
Method in brief: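 Transactivation by an exogenous VDR-Gal4 chimera in transiently transfected HepG2 cells was measured as reporter transcript level 24 hours after chemical treatment. RT-PCR products were analysed by capillary electrophoresis and fitted in the positive direction relative to DMSO.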

[14] = CCTE_Harrill_HTTr_Viability_MCF7: CCTE's 6-hour Cell Viability Assessment for the High-Throughput Transcriptomics (HTTr) Platform, in MCF-7 cells cultured in DMEM + 10% fetal bovine serum, Harrill Lab (AID 2284010; active = hit-call score of the fitted dose curve at least 0.9, where 1 is the maximum; inactive = score below 0.9)
Method in brief: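 MCF-7 cells in DMEM + 10% FBS, 384-well, exposed 6 h to an eight-point dilution series. Membrane integrity scored by high-content imaging of propidium iodide exclusion; bidirectional fit versus DMSO.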

[15] = ACEA_ER_AUC_viability: ACEA Biosciences xCELLigence Real-Time Cell Analysis on Estrogen Receptor Agonism for Viability (AID 2283782);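 also: continuous compound exposure with impedance area under curve over 80 h; hit means loss of impedance signal meaning reduced cell growth or viability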
Method in brief: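 T-47D human breast cells in phenol red-free RPMI1640 with 10% charcoal-stripped FBS were dosed with an 8-point 1:4 dilution series from 100 uM top final concentration, in duplicate. Impedance-based growth was followed for 80 h; AUC analysed versus DMSO.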

[16] = target: Cellular tumor antigen p53 (Homo sapiens) (UniProt P04637); experiment: ATG_p53_CIS: Attagene CIS-FACTORIAL HepG2 Assay for human p53 Transcription Factor (AID 2282994; active = hit-call score of the fitted dose curve at least 0.9, where 1 is the maximum; inactive = score below 0.9); conditions: HepG2 p53 cis-element reporter, Attagene mRNA; actives raise or lower the signal
Chain of Cellular tumor antigen p53 (Homo sapiens) (P04637 whole entry, looked up): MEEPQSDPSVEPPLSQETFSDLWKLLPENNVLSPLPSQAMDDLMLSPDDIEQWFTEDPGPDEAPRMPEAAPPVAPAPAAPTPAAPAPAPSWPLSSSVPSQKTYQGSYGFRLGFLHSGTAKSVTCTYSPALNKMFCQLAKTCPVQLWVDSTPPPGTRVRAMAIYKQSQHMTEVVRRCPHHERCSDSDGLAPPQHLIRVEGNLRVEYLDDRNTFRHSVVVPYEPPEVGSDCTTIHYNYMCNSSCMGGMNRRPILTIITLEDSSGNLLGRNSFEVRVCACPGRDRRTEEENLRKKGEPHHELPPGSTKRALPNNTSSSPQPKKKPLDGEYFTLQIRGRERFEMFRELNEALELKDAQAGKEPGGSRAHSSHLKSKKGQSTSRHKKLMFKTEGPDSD
Method in brief: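 HepG2 cells transiently transfected with cis-regulated multiple reporter transcription units, dosed 24 h. Reporter mRNA measured by RT-PCR, 6-FAM primer extension, HpaI digestion and capillary electrophoresis; bidirectional fit relative to DMSO.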

[17] = TOX21_p53_BLA_p3_viability: Viability Assessment in the Tox21 HCT-116 p53 Agonism Beta-lactamase Assay, Phase 3 (AID 2283593);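 also: cells exposed to compound for 16 h before reading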
Method in brief: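 HCT-116 cells (4000/well) rested 5 h at 37C, then got DMSO compounds by pin tool (217-fold dilution) for 16 h at 37C, 5% CO2. After the bla read, CellTiter-Glo was added and luminescence read at 30 min, room temperature.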

[18] = TOX21_p53_BLA_p4_viability: Viability Assessment in the Tox21 HCT-116 p53 Agonism Beta-lactamase Assay, Phase 4 (AID 2283597);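 also: hits lower the luminescence signal meaning cytotoxicity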
Method in brief: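 Following a 16 h exposure at 37C, the treated HCT116 wells were first read for the FRET ratio. They were then lysed with CellTiter-Glo, and ATP luminescence was recorded after 30 min at room temperature.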

[19] = target: human RAR-related Orphan Receptor gamma (RORg), RORC (gene 6097) (UniProt P51449); experiment: ATG_RORg_TRANS: Attagene TRANS-FACTORIAL HepG2 Assay for human RAR-related Orphan Receptor gamma (RORg) (AID 2283011)
Chain of human RAR-related Orphan Receptor gamma (RORg), RORC (gene 6097) (P51449 whole entry, looked up, the tested form may be a part): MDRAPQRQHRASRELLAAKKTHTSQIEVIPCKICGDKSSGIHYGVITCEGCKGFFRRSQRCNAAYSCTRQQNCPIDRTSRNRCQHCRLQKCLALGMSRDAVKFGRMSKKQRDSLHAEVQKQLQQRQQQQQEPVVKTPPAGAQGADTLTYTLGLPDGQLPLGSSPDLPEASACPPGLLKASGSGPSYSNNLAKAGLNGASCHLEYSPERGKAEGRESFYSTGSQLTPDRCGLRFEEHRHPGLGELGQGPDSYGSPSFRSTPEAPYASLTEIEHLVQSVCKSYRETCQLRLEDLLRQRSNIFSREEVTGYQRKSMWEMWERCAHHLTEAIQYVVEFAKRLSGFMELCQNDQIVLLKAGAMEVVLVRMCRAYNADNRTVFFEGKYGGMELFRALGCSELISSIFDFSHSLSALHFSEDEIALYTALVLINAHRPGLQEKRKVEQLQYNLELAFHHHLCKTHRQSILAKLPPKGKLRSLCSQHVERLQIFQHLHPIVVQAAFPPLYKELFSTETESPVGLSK
Method in brief: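 Reporter transcripts from a transfected RORg-GAL4 chimera in HepG2 cells were quantified 24 h after dosing by RT-PCR, 6-FAM labelling, HpaI digestion and capillary electrophoresis; increases over DMSO baseline were fitted.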

Measured: AC50

C[N+](=O)[O-]
inactive: [1] | [2] | [3] | [4] | [5] | [6]

Cc1ccc(C)c2ccccc12
inactive: [7] | [8] | [9] | [10] | [3] | [4] | [5] | [11] | [12]

CC(C)(C)C(O)C(Oc1ccc(-c2ccccc2)cc1)n1cncn1 (stereo not given)
inactive: [8] | [10] | [1] | [2] | [5] | [13] | [12] | [14]
active: [7] 55.2 µM

CC(=O)/C=C/c1ccccc1
active: [15] 85.1 µM
inactive: [9] | [4] | [5] | [11] | [13]

C[C@]12CCC(=O)C(O)=C1CC[C@@H]1[C@@H]2CC[C@]2(C)C(=O)CC[C@@H]12
inactive: [10] | [1] | [2] | [3] | [4] | [16] | [13] | [12] | [6] | [17] | [18] | [14]

CC(C)C(=O)Cl
inactive: [7] | [8] | [10] | [5] | [13] | [12] | [15]

O=C(CCN1CC1)OCC(CO)(COC(=O)CCN1CC1)COC(=O)CCN1CC1
active: [15] 63.1 µM
inactive: [7] | [1] | [2] | [16] | [11] | [12] | [17]

O=S(=O)(O)OOS(=O)(=O)O
inactive: [8] | [10] | [4] | [5] | [19] | [12]

CCC(C)(C)O
inactive: [8] | [9] | [1] | [2] | [19] | [15] | [14]

CC(=O)C=Cc1ccccc1
inactive: [9] | [10] | [1] | [3] | [4] | [5] | [11] | [19] | [13] | [12] | [15] | [14]

CCCCCc1cc(O)cc(O)c1
inactive: [16] | [5] | [13] | [12] | [18]
active: [7] 155 µM

CCc1cc(C)cc(CC)c1-c1c(OC(=O)C(C)(C)C)n2n(c1=O)CCOCC2
inactive: [7] | [8] | [10] | [1] | [16] | [5] | [11] | [19] | [14]

CNC(=N[N+](=O)[O-])NCC1CCOC1 (stereo not given)
inactive: [7] | [10] | [1] | [2] | [16] | [11] | [19] | [18] | [14]

C[N+](C)(C)CC(=O)[O-]
inactive: [8] | [5] | [11] | [19] | [14]

CSc1nc(N=[N+]=[N-])nc(NC(C)C)n1
inactive: [8] | [10] | [3] | [4] | [5] | [13] | [12] | [17] | [18]
